RGS4 inh: blocks human RGS4-accelerated GTP hydrolysis; Transcreener GDP fluorescence polarization, RGS4-accelerated GTP hydrolysis; 390,000 compounds, 0.039% hits; Potency, µM (series often up to 114 µM), most hits filed as inhibitors; AID 504845; P49798; further: nearly all actives have a fitted effect of over 75% in size
Target sequence (P49798 whole entry, looked up): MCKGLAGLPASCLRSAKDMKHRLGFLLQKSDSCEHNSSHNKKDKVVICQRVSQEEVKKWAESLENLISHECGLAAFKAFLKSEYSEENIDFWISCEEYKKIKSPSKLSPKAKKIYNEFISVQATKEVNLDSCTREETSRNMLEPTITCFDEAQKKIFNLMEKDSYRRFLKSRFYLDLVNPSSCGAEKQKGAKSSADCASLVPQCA
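MLSMR compounds (23 nl, pin-transferred) preincubated 10 min at room temperature with a 500nM (2x) first reagent, then RGS4 at 900nM (2x) plus Transcreener GDP mix added; fluorescence polarization (620/688 nm) read before and after 90 min at 30 °C.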
KB-V1 MDR tox: kills drug-selected multidrug resistant KB-V1 cells. KB-V1 MDR cells viability, CellTiter-Glo, 72 h. Potency, µM (series often up to 46.1 µM), actives largely listed as cytotoxic. 400,000 compounds, 3.4% hits. AID 1347076; further: nearly all actives have a fitted effect of over 60% in size
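Compound-treated KB-V1 multidrug-resistant cells, 72 h, 37 degrees C; viability by CellTiter-Glo. Fitted qHTS curves give the values.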
KB-3-1 tox: kills parental KB-3-1 adenocarcinoma cells; Potency, µM (titrated, usually from 46.1 µM), usual class: cytotoxic; KB-3-1 viability, CellTiter-Glo ATP luminescence, 72 h; 400,000 compounds, 1.4% hits; further: nearly all actives have a fitted effect of over 60% in size
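KB-3-1 parental drug-naive adenocarcinoma cells in DMEM/10% FBS, incubated 72 h at 37 C with pin-transferred compounds across a concentration series. Viability by CellTiter-Glo luminescence; concentration-response curves fitted after normalization.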
PTAP TSG101 blk: blocks PTAP/TSG101 interaction to inhibit HIV-1 budding | Potency, µM (titrated, usually from 115 µM), actives largely listed as inhibitors | 340,000 tested, under 10 active | Fluorescence polarization, FITC-PTAP peptide / Tsg101 binding | AID 493005; active means well fitted inhibition curve with a large enough effect in the main read-out, with a control signal flat, not every such curve was filed as active; inconclusive means small, poorly fitted or top-dose-only effect, or effect the other way, or a change in a side signal; inactive means no such curve, though single readings can be large or run the other way
Target sequence (Q99816 whole entry, looked up): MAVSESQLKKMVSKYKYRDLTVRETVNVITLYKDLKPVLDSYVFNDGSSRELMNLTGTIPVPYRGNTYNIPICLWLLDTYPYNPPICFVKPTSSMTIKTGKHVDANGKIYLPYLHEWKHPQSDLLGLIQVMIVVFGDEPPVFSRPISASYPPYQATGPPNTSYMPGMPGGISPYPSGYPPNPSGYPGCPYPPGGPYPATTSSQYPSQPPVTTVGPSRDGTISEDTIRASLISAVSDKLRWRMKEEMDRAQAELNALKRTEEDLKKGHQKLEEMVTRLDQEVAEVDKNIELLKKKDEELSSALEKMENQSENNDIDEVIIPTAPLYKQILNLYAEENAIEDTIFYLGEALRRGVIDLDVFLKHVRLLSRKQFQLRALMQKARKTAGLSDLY
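Fluorescence anisotropy tracks displacement of a FITC-tagged PTAP peptide (50 nM) from the Tsg101 binding domain (10 uM), following a 20 min room-temperature incubation at pH 7.5.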
MCF10A rerep: induces DNA re-replication in MCF 10a normal breast cells | AID 624296 | MCF 10A DNA re-replication, Hoechst nuclear intensity, 48 h | 350,000 compounds, 2.9% hits | Potency, µM (titrated, usually from 46.1 µM), actives largely listed as activators; further: nearly all actives have a fitted effect of over 50% in size
SW480 rereplic: inducers of DNA re-replication in SW480 colon cancer cells. SW480 DNA re-replication, Hoechst DNA content imaging, 48 h. Potency, µM (top dose mostly 46.1 µM), actives largely listed as activators. 340,000 compounds, 1.8% hits; further: nearly all actives have a fitted effect of over 55% in size
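Treated cells incubate 48 hr (37 C, 5% CO2), are stained 40 min with Hoechst, and nuclear fluorescence is enumerated; a rise in nuclei with high DNA signal marks re-replication.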
Numbers stand for hits; 0 = inactive; ? = inconclusive; - = no result shown; ! = not confirmed by another sample; [ ] = dose if it differs, or a comment. This is a sample that favours compounds with a hit; in the whole collection about 6.6% have one here. Unless noted, the call rests on the fitted dose curve; in most records, active means well fitted curve in the direction sought with a large enough effect; inconclusive means small, poorly fitted or top-dose-only effect, or another doubt; inactive means no such curve, though single readings can be large; an effect the other way counts as inactive or inconclusive.

SMILES | RGS4 inh | KB-V1 MDR tox | KB-3-1 tox | PTAP TSG101 blk | MCF10A rerep | SW480 rereplic
COc1ccc2cc(C(=O)N/N=C/c3sc4ccccc4c3O)ccc2c1 | 0 | 23µM | 13µM | ? | ? | ?
O=C(NCCCO)C(=O)Nc1ccc2c(c1)N(S(=O)(=O)c1cccs1)CCC2 | 0 | 0 | 0 | 0 | 0 | 0
COc1cccc(NC(=O)CN(c2ccc([N+](=O)[O-])cc2)S(=O)(=O)c2ccccc2)c1 | 0 | 0 | 0 | 0 | 0 | 0
Cc1cc(C)c(NC(=O)Cn2c(=O)n(CC(=O)NCc3ccccc3Cl)c(=O)c3sccc32)c(C)c1 | 0 | 0 | 0 | - | - | -
CC(C)(C)c1ccc(C(=O)NNC(=O)c2cccc(Br)c2)cc1 | 0 | 0 | 0 | 0 | 11.6µM | ?
COc1cccc(-c2cnc3c(NC(C)=O)cc(-c4ccc(OC)c(OC)c4)cn23)c1 | - | 0 | 0 | - | - | -
Cc1ccc(CN(Cc2ccco2)C(=O)c2ccccc2Br)o1 | 0 | - | - | - | - | -
Cc1cccc(OC(=O)c2nc(SCc3ccccc3F)ncc2Cl)c1 | 0 | - | - | - | - | -
CCN(C(=O)C(C)Sc1nnc(-c2ccncc2)n1C)C1CCCCC1 (configuration not stated) | 0 | 16µM | 0 | 0 | 0 | 0
COc1ccc(S(=O)(=O)Nc2cccc3c2O[C@H](CN(C)S(=O)(=O)c2ccccc2)[C@@H](C)CN([C@H](C)CO)C3=O)cc1 | 0 | ? | 0 | 0 | 0 | 0.82µM
N#CC1=C(N)OC2=C(CCc3ccccc32)C1c1ccccc1Cl (configuration not stated) | 0 | 4.6µM | ? | 0 | 2.9µM | 8.2µM
Cc1onc(-c2ccccc2Cl)c1C(=O)OCC(=O)Nc1cccc(S(=O)(=O)N(C)C)c1 | 0 | 8.2µM | ? | 0 | 0 | 0
COc1ccc2cc(/C=C/C(=O)N3CCN(CC(=O)N4CCCCCC4)CC3)ccc2c1 | 0 | 15µM | 0 | 0 | 0 | 0
CC(C)CN1CCC(=O)N([C@H](CSc2ccccc2)Cc2ccccc2)CC1 | 0 | 13µM! | ? | 0 | ? | ?
O=C(c1ccc(F)cc1)N1CCC(c2nc(-c3ccc(S(=O)(=O)N4CCCC4)cc3)no2)CC1 | 0 | - | - | - | - | -
CC(C)OC(=O)C(C(=O)OC(C)C)=C1SC=CS1 | - | - | - | - | 0 | 0
C=C1C=C(C(F)F)n2ncc(C(=O)NCc3ccc(OC)c(OC)c3)c2N1 | - | 0 | 0 | - | - | -
CC(=O)N1CC(c2ccccc2)C(c2ccc(Cl)cc2)=N1 (configuration not stated) | 0 | 14.6µM | 0 | 0 | 0 | 0
Cc1c(C)c2cc(Cl)c(O)c(CN3CCCCC3)c2oc1=O | 0 | 0 | 0 | 0 | 0 | 0
C(=Nc1ccc(/C=C/c2ccnc3ccccc23)cc1)c1ccc2c(c1)OCO2 | - | 0 | 0 | - | - | -
COc1ccc(OC)c(CCNC(=O)c2ccc3c(c2)N(Cc2ccc(F)cc2)CCS3)c1 | 0 | ? | ? | 0 | 13µM | 0
Cc1cccc(OCCCOc2cccc3cccnc23)c1C | 0 | 0 | ? | 0 | 23µM | ?
COc1ccc(O)c(/C=N/NC(=O)c2ccc(N3CCCC3=O)cc2)c1 | 0 | 0 | ? | 0 | 0 | 2.3µM
Cc1ccc(C)c(OCCC(=O)Nc2cccc(S(=O)(=O)N3CCCCC3)c2)c1 | 0 | 15µM | 0 | 0 | 0 | 0
CCCCCCCCN(CCCCCCCC)c1ccc(/C=C/c2ccnc3ccccc23)cc1 | - | 0 | ? | - | - | -
SMILES | RGS4 inh | KB-V1 MDR tox | KB-3-1 tox | PTAP TSG101 blk | MCF10A rerep | SW480 rereplic
Cc1noc(C)c1COc1cccc(C(=O)Nc2ccc(Br)cc2F)c1 | 0 | 2.91µM | 6.51µM | 0 | 5.8µM | 14.6µM
CCc1cc(=O)oc2c(C)c(OCC(=O)Nc3ccc(S(=O)(=O)N(CC)CC)cc3)ccc12 | 0 | 0 | 0 | - | - | -
Cc1cccn2cc(CSc3ccccc3N)nc12 | 0 | 13µM | 0 | - | 0 | 0
C=CCn1c2ccccc2c2nnc(SCCCn3c(=O)[nH]c4ccccc43)nc21 | 0 | ? | ? | 0 | 20.6µM | 0[9.22 µM]
COCc1cc(C)nc2sc(C(=O)OC(C)C)c(N)c12 | 0 | ? | 0 | 0 | 21µM | ?
CN(c1ccccc1)S(=O)(=O)c1cccc(C(=O)NNC(=O)c2ccccc2)c1 | 0 | 15µM | 21µM | 0 | 0 | 0
O=C(Cn1cnc2c(NCc3ccccc3)ncnc21)NCc1ccccc1 | 0 | 7.31µM | 2.91µM | 0 | 9.2µM | 11.6µM
CCCC(=O)c1cc(F)c(N2CCN(C(=O)OCC)CC2)cc1C | 0 | ? | 0 | 0 | 0 | 0
O=c1c2cc(NC(=S)NCCN3CCCCCC3)ccc2nc2n1CCCCC2 | 0 | 0 | 0 | 0 | 0 | 0
Cc1ccc(C(=O)Nc2ccccc2C(N)=O)o1 | 0 | 0 | 0 | 0 | 0 | 0
O=C(NCCN1CCOCC1)C1(C(F)(F)F)CC(CCCO)CCCO1 (configuration not stated) | 0 | - | - | - | - | -

Assay outcomes deposited in PubChem by National Center for Advancing Translational Sciences (NCATS).
